Reference: the supplement of paper PMC6992640
± gives the standard deviation of the averaged measurements.

Key:
Assay in all cases: cell viability (% of vehicle); higher = less cytotoxic
[1] = tested on: HCI01 (cells of a triple-negative basal-like breast cancer xenograft); conditions: 1 µM; 72 h
[2] = tested on: UCD52 (cells of a triple-negative basal-like breast cancer xenograft); conditions: 1 µM; 72 h
[3] = tested on: WHIM2 (cells of a triple-negative basal-like breast cancer xenograft); conditions: 1 µM; 72 h
[4] = tested on: WHIM30 (cells of a triple-negative basal-like breast cancer xenograft); conditions: 1 µM; 72 h
[5] = tested on: HCI01; conditions: 10 µM; 72 h
[6] = tested on: HCI03 (cells of an ER-positive luminal breast cancer xenograft); conditions: 10 µM; 72 h
[7] = tested on: HCI09 (cells of a triple-negative luminal androgen receptor type breast cancer xenograft); conditions: 10 µM; 72 h
[8] = tested on: HCI11 (cells of an ER-positive luminal breast cancer xenograft); conditions: 10 µM; 72 h
[9] = tested on: HCI13 (cells of an ER-positive luminal breast cancer xenograft); conditions: 10 µM; 72 h
[10] = tested on: HCI16 (cells of a triple-negative basal-like breast cancer xenograft); conditions: 10 µM; 72 h
[11] = tested on: UCD52; conditions: 10 µM; 72 h
[12] = tested on: WHIM2; conditions: 10 µM; 72 h
[13] = tested on: WHIM30; conditions: 10 µM; 72 h

| Compound | cell viability [1] | cell viability [2] | cell viability [3] | cell viability [4] | cell viability [5] | cell viability [6] | cell viability [7] | cell viability [8] | cell viability [9] | cell viability [10] | cell viability [11] | cell viability [12] | cell viability [13] |
| --- | --- | --- | --- | --- | --- | --- | --- | --- | --- | --- | --- | --- | --- |
| O=C(O)c1cc(O)c(O)c(O)c1 [Gallic acid] | 96.4 | 97.1 | 82.1 | 102 | 77.5 ± 0.96 | 107 | 90.8 ± 9.4 | 54.3 | 105 ± 7.6 | 126 | 91.2 ± 8.8 | 58 ± 13 | 84.5 ± 8.9 |
| Clc1ccc(CSC(Cn2ccnc2)c2ccc(Cl)cc2Cl)cc1.O=[N+]([O-])O (centres undefined) [Sulconazole Nitrate] | 95.2 | 96.5 | 108 | 92.9 | 28.4 ± 6.5 | 77.3 | 24.5 ± 2.6 | 78.3 | 40.1 ± 3 | 74.1 | 35.2 ± 2.8 | 34.9 ± 8.5 | 119 ± 0.69 |
| CO[C@H]1/C=C/O[C@@]2(C)Oc3c(C)c(O)c4c(O)c(c(/C=N/N5CCN(C6CCCC6)CC5)c(O)c4c3C2=O)NC(=O)/C(C)=C\C=C\[C@H](C)[C@H](O)[C@@H](C)[C@@H](O)[C@@H](C)[C@H](OC(C)=O)[C@@H]1C [Rifapentine] | 93.7 | 88.8 | 104 | 95.8 | 47.7 ± 28 | 120 | 26.9 ± 5.9 | 104 | 133 ± 18 | 122 | 77.4 ± 4.6 | 53.9 ± 24 | 117.8 ± 0.39 |
| CS(=O)(=O)CCNCc1ccc(-c2ccc3ncnc(Nc4ccc(OCc5cccc(F)c5)c(Cl)c4)c3c2)o1.Cc1ccc(S(=O)(=O)O)cc1.Cc1ccc(S(=O)(=O)O)cc1 [Lapatinib Ditosylate] | 71.7 | 57.1 | 56.2 | 61.1 | 49.51 ± 0.1 | 45.4 | 36.3 ± 18 | 67.8 | 42.39 ± 0.3 | 61.8 | 28.1 ± 1.9 | 37.7 ± 3 | 47.4 ± 4 |
| CC[C@@H]1/C=C(\C)C[C@H](C)C[C@H](OC)[C@H]2O[C@@](O)(C(=O)C(=O)N3CCCC[C@H]3C(=O)O[C@H](/C(C)=C/[C@@H]3CC[C@H](Cl)[C@H](OC)C3)[C@H](C)[C@@H](O)CC1=O)[C@H](C)C[C@@H]2OC [Pimecrolimus] | 102 | 89 | 82.4 | 86 | 71.4 ± 29 | 65.3 | 29.4 ± 5.2 | 76.9 | 56.5 ± 5.4 | 71.1 | 43.9 ± 8 | 62.5 ± 15 | 87.7 ± 14 |
| CC1CC(=O)NN=C1c1ccc(NN=C(C#N)C#N)cc1 (centres undefined) [Levosimendan] | 89.2 | 95.2 | 114 | 96.7 | 50.6 ± 31 | 183 | 51.9 ± 30 | 139 | 145 ± 28 | 82.2 | 51.1 ± 2.5 | 47.8 ± 9.7 | 86.7 ± 2.7 |
| COc1cc2nccc(Oc3ccc(NC(=O)NC4CC4)c(Cl)c3)c2cc1C(N)=O [Lenvatinib (E7080)] | 89.1 | 56.2 | 83 | 94.1 | 94.2 ± 28 | 70.5 | 79.8 ± 7.3 | 48.6 | 44.8 ± 3.3 | 61.4 | 57.8 ± 6.3 | 64 ± 21 | 48.1 ± 2 |
| CNC(=O)c1cc(Oc2ccc(NC(=O)Nc3ccc(Cl)c(C(F)(F)F)c3)cc2)ccn1 [Sorafenib] | 107 | 67.7 | 92.6 | 78 | 43.2 ± 12 | 89.2 | 25.2 ± 2.9 | 52.4 | 33.2 ± 5.5 | 41.1 | 46 ± 1.8 | 42.7 ± 5.5 | 37 ± 2.4 |
| C=C(c1ccc(C(=O)O)cc1)c1cc2c(cc1C)C(C)(C)CCC2(C)C [Bexarotene] | 106 | 107 | 91.9 | 142 | 60.2 ± 32 | 85.9 | 98.5 ± 3.8 | 100 | 54.3 ± 2.4 | 84.7 | 98 ± 14 | 44.8 ± 14 | 93.8 ± 4.4 |
| CO[C@H]1C[C@@H]2CC[C@@H](C)[C@@](O)(O2)C(=O)C(=O)N2CCCC[C@H]2C(=O)O[C@H]([C@H](C)C[C@@H]2CC[C@@H](O)[C@H](OC)C2)CC(=O)[C@H](C)/C=C(\C)[C@@H](O)[C@@H](OC)C(=O)[C@H](C)C[C@H](C)/C=C/C=C/C=C/1C [Rapamycin (Sirolimus)] | 78.1 | 52.6 | 68.3 | 75.4 | 40.4 ± 7.5 | 69.6 | 30.6 ± 8.6 | 51.6 | 39.5 ± 5.2 | 57.1 | 25.5 ± 2.9 | 42 ± 2.1 | 68.9 ± 29 |
| CNC1CCC(c2ccc(Cl)c(Cl)c2)c2ccccc21.Cl (centres undefined) [Sertraline HCl] | 92.9 | 78.6 | 101 | 85.2 | 27.7 ± 2.6 | 74.8 | 32.2 ± 4.6 | 79.2 | 118 ± 3.2 | 60.4 | 29.3 ± 0.42 | 42.8 ± 3.1 | 58.9 ± 1.9 |
| CC1=CC(=O)c2ccccc2C1=O [Menadione] | 98.6 | 94.2 | 105 | 98.2 | 61.6 ± 55 | 51.9 | 31.3 ± 7.9 | 30.5 | 57.3 ± 4.9 | 57.6 | 30.5 ± 2.1 | 44.1 ± 10 | 138 ± 14 |
| CC(C)(C)NC(=O)C1CC2CCCCC2CN1CC(O)C(Cc1ccccc1)NC(=O)C(CC(N)=O)NC(=O)c1ccc2ccccc2n1.CS(=O)(=O)O (centres undefined) [Saquinavir mesylate] | 96.9 | 89.5 | 105 | 99.4 | 101 ± 20 | 104 | 57.7 ± 51 | 95.3 | 38.63 ± 0.17 | 63.8 | 50.4 ± 0.71 | 36.3 ± 2.6 | 103 ± 3.5 |
| COc1cccc2c1C(=O)c1c(O)c3c(c(O)c1C2=O)CC(O)(C(=O)CO)CC3OC1CC(N)C(O)C(C)O1 (centres undefined) [Doxorubicin] | 80.1 | 42.1 | 30.4 | 44.2 | 56.3 ± 15 | 188 | 28.8 ± 3.4 | 49.6 | 176 ± 59 | 60.4 | 24.297 ± 0.024 | 50.6 ± 5.6 | 80.7 ± 5.3 |
| COc1ccc(CN2CCN(C(c3ccc(F)cc3)c3ccc(F)cc3)CC2)c(OC)c1OC.Cl.Cl [Lomerizine HCl] | 85.2 | 90.8 | 99.6 | 92.2 | 85.8 ± 25 | 73.6 | 58.8 ± 20 | 78.5 | 32.61 ± 0.085 | 87.8 | 51.5 ± 0.83 | 48.1 ± 14 | 80 ± 1 |
| Cc1ccc(NC(=O)c2ccc(CN3CCN(C)CC3)cc2)cc1Nc1nc(-c2cccnc2)cs1 [Masitinib (AB1010)] | 113 | 85.9 | 114 | 84.6 | 53.6 ± 6.1 | 68.7 | 20 ± 2.6 | 37.8 | 55.8 ± 12 | 93.6 | 49.9 ± 13 | 46.2 ± 8 | 146 ± 61 |
| CN1CCN(CCOc2cc(OC3CCOCC3)c3c(Nc4c(Cl)ccc5c4OCO5)ncnc3c2)CC1 [Saracatinib (AZD0530)] | 67.9 | 38.7 | 33.9 | 57.5 | 63.85 ± 0.43 | 48.7 | 68.3 ± 18 | 105 | 53 ± 1.4 | 69.1 | 43.8 ± 5.4 | 40.2 ± 11 | 84.6 ± 3.6 |
| Cl.Cl.O=C1c2c(O)ccc(O)c2C(=O)c2c(NCCNCCO)ccc(NCCNCCO)c21 [Mitoxantrone HCl] | 105 | 36.2 | 27.3 | 37.2 | 55.3 ± 38 | 111 | 25.9 ± 0.83 | 55.7 | 73.4 ± 11 | 117 | 27.5 ± 0.38 | 41.3 ± 18 | 65.4 ± 12 |
